# MCF10A rerep: induces DNA re-replication in MCF 10a normal breast cells | MCF 10A DNA re-replication, Hoechst nuclear intensity, 48 h | Potency, µM (doses to about 46.1 µM), for the others: top-dose activity, positive = re-replication, hits mostly activators | 2.9% of 350,000 active | AID 624296; note: % of control where 0% means no effect; nearly all actives have a fitted effect of over 50% in size
# AT treatment: potential ataxia-telangiectasia treatment; Potency, µM (doses to about 57.5 µM), for inactives: at the top dose activation, usual class: activators; AID 485349; F2112 A-T fibroblasts, KAP-1 phosphorylation AlphaLISA; neocarzinostatin DNA damage 30 min before lysis; 0.19% of 320,000 active; note: % of control where 0% means no effect; nearly all actives have a fitted effect of over 45% in size
#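 hTERT-immortalized A-T patient fibroblasts (F2112), 500 cells/well in OPTI-MEM, 1% FBS, got compounds for 60 min, then NCS for 30 min at 37C. Lysates were then assayed for phospho-KAP-1 by AlphaLISA (anti-pKAP1 donor, anti-KAP1 acceptor beads), 6 hr at 25C.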
# ELG1 genotoxic: induces genotoxicity in HEK293T cells with luciferase-tagged ELG1; HEK293T ELG1-luciferase reporter, luminescence, 16 h; Potency, µM (titrated, usually from 46 µM), inactives show at the top dose activity change, positive = activation, actives largely listed as activators; 1.3% of 330,000 active; note: % of control where 0% means no effect; nearly all actives have a fitted effect of over 60% in size
#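 Genotoxicity was scored as increased ELG1-luciferase reporter signal, measured by ONE-Glo luminescence (30 min, room temperature). Compound or vehicle exposure of the HEK293T reporter cells lasted 16 hr at 37°C.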
# SW480 rereplic: inducers of DNA re-replication in SW480 colon cancer cells. Potency, µM (titrated, usually from 46.1 µM), for inactives: at the highest dose re-replication activation, usual class: activators. 1.8% of 340,000 active. SW480 DNA re-replication, Hoechst DNA content imaging, 48 h; note: % of control where 0% means no effect; nearly all actives have a fitted effect of over 55% in size
#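 Image-based read-out: total Hoechst fluorescence of nuclei (405 nm excitation, 500-530 nm emission), with hits raising the fraction of high-intensity nuclei. SW480 colon cells incubated 48 hr with compounds at 37 C.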
# ELG1 DNA repair: inhibitors of ELG1-dependent DNA repair in HEK293T cells. HEK293T ELG1-luciferase reporter, luminescence, 16 h; DNA damage induced by 5-fluorouridine. Potency, µM (highest dose often 46.1 µM), for the others: at the top dose activity change, negative = inhibition, actives largely listed as inhibitors. 2.3% of 330,000 active; note: % is set by controls: 0 for no effect and ±100 for the full control effect; nearly all actives have a fitted effect of over 55% in size
#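 In this reporter screen, reduction of luminescence relative to DMSO vehicle indicated activity. Compounds and 5-fluorouridine were added together to 2,000 cells per well, incubated for 16 hr at 37 °C, then developed with ONE-Glo.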
# p53 reactivator: re-activators of mutant p53; 0.063% of 320,000 active; Potency, µM (highest dose often 92.2 µM), for the others: at the highest dose activity change, positive = activation, usual class: activators; H1299 p53-A138V BP100-luciferase reporter, luminescence, 24 h; note: % of control where 0% means no effect; nearly all actives have a fitted effect of over 45% in size
#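 p53-null H1299 cells stably carrying temperature-sensitive p53-A138V and a BP100-luciferase reporter were pinned with compounds (4-point, 1:5 series) and held 24 hrs at 37 deg C. Luminescence was read 10 min after detection reagent.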
# Active calls of the source: *; ? = inconclusive; nt = not tested or not shown; [ ] = another dose, or the depositor's remark. An excerpt weighted towards active compounds, which were near 7.1% of everything screened. Calls come from the whole dose curve; as a rule, active = well fitted curve in the direction sought with a large enough effect; inconclusive = small, poorly fitted or top-dose-only effect, or another doubt; inactive = no such curve, though single readings can be large; an effect the other way counts as inactive or inconclusive. Potency is the fitted concentration of half-maximal effect.
SMILES,MCF10A rerep,AT treatment,ELG1 genotoxic,SW480 rereplic,ELG1 DNA repair,p53 reactivator
CCc1ccccc1NNC(=O)c1snnc1C,?,-7.4%,-1.4%,11.6µM*,?,1.8%
N#Cc1c(/N=C/c2cc(Br)cs2)sc2c1CCC2,1.2%,nt,nt,-5.4%,nt,nt
Cc1ccc(S(=O)(=O)NC(=O)NC2CCCCCCC2)cc1,-4.8%,nt,nt,-1.0%,nt,nt
CC(C)=CCC/C(C)=C/CNC(=O)C[C@H]1C[C@H](C(=O)N2CCOCC2)[C@@]2(CCC3CCCC3)c3[nH]c4cc(CCC(=O)N(C)C)ccc4c3CCN2C1=O,14.6µM*,10.6%,-1.3%,?,23.1µM*,8.5%
CC(=O)c1cccc(OCC(=O)Nc2ccccc2N2CCOCC2)c1,6.4%,4.3%,-3.1%,-4.0%,?,-9.9%
CCOC(=O)C1=C(C)N(C)C(C)=C(C(=O)OCC)C1c1ccc(Cl)cc1,23.1µM*,2.7%,-4.4%,?,-5.5%,-6.6%
Cc1ccsc1C(=O)C1CCCN(Cc2cccn2-c2ccc(Cl)cn2)C1 (stereo unspecified),?,-1.3%,-6.3%,18.4µM*,-8.9%,-0.9%
Cc1cc(Cl)ccc1NC(=O)COC(=O)CCNS(=O)(=O)c1ccccc1,1.7%,0.5%,-2.7%,-5.4%,18.1%,8.6%
COc1ccc(OC)c(/C=N/NC(=O)CCN2CCN(C(c3ccccc3)c3ccccc3)CC2)c1,14.6µM*,0.4%,-3.1%,7.2%,?,10.2%
COc1ccc(C2=Nn3c(nnc3-c3ccccc3C(F)(F)F)SC2)cc1OC1CCOC1 (stereo unspecified),2.3%,0.7%,-1.9%,24.8%,?,5.9%
COc1ccc2nc(C)cc(SCC(=O)N/N=C/c3c(OC)ccc4ccccc34)c2c1,-8.3%,-0.6%,11.8%,-6.1%,-3.2%,3.4%
COc1ccc(/C=N\NC(=O)c2sccc2C)cc1Cn1nc(C)cc1C,27.0%,5.6%,9.2µM*,1.6%,?,-8.2%
CCOc1ccc(N(CC(=O)Nc2ccccc2C(=O)N2CCCC2)S(C)(=O)=O)cc1,-2.8%,3.5%,-3.1%,2.7%,11.2%,1.1%
O=S(=O)(O)c1cc(O)c2c(N=Nc3ccc(Nc4ccccc4)c4c(S(=O)(=O)O)cccc34)cc(S(=O)(=O)O)cc2c1,-12.2%,nt,nt,-1.4%,nt,nt
O=C1c2cccc3cccc(c23)C(=O)C1(O)O,20.6µM*,nt,nt,?,nt,nt
CCOC(=O)N/C(N)=N/c1nc2ccccc2s1,-3.2%,1.3%,4.11µM*,-22.5%,?,?
CN(C(=O)c1cccc(C(=O)N(C)c2ccccc2)c1)c1ccccc1,-5.6%,-2.6%,-2.8%,-9.5%,8.1%,nt
O=C(CSC1=NS(=O)(=O)c2cc(F)ccc2N1)Nc1cccc(F)c1,4.1%,-0.8%,-1.4%,-1.3%,19.3%,5.0%
N#C/C(=C(/O)c1cccs1)c1nc2ccccc2[nH]1,18.4µM*,?,-5.0%,16.4µM*,-4.2%,-0.3%
O=C(COC(=O)CNC(=O)c1ccccc1F)NC12CC3CC(CC(C3)C1)C2,0.4%,4.1%,4.8%,-2.2%,0.1%,3.7%
Cc1ccc(C(=O)Nc2ncccc2O)o1,0.7%,15.8%,nt,16.2%,?,?
Cc1ccc(C(=O)NCCNc2nc3cc(C)c(C)cc3cc2C)cc1,8.2µM*,-0.6%,?,8.2µM*,-9.8%,1.8%
CCCCCc1nnc(NC(=O)CN2C(=O)C3CCCCC3C2=O)s1 (stereo unspecified),0.2%,2.5%,1.7%,-3.1%,2.0%,-0.3%
CC(C)=CCCC(C)CCO (stereo unspecified),12.9%,-14.8%,-0.2%,-12.3%,5.9%,3.9%
Cc1sc(NC(=O)c2ccco2)c(CN2CCN(Cc3ccccc3)CC2)c1C,23.1µM*,6.8%,-14.2%,?,13µM*,-7.9%
SMILES,MCF10A rerep,AT treatment,ELG1 genotoxic,SW480 rereplic,ELG1 DNA repair,p53 reactivator
C[C@@H]1C[C@@H]2OC(=O)[C@]3(C)[C@H]2[C@@H](OC3(C)O)[C@]2(C)C(=O)C=C[C@H]12 (stereo partly specified),?,39.8µM*,2.4%,?,1.6%,-9.4%
CN(c1ccc(C(=O)NCc2ccncc2)cc1)S(=O)(=O)c1ccc(Cl)cc1,?,4.2%,-1.3%,-1.5%,-1.4%,-14.0%
CCc1cc2c(=O)c(-c3ccc4c(c3)OCCO4)coc2cc1OC(=O)c1ccco1,?,-4.6%,1.46µM*,9.8%,?,?
Cc1ccc(/C=N/Nc2ccnc3cc(Cl)ccc23)c(C)c1,?,-2.5%,-7.3%,?,18.4µM*,-36.1%
O=c1c2cc(Cl)ccc2nc(-c2ccc([N+](=O)[O-])cc2)n1O,?,-1.8%,-9.6%,?,18.3µM*,10.1%
Cc1nn(-c2ccccc2)c(C)c1NC(=O)COC(=O)C1CC(=O)N(CCc2ccccc2)C1 (stereo unspecified),-1.0%,3.8%,-1.2%,1.2%,12.8%,8.8%
O=C(NCCOc1ccccc1)c1cc(S(=O)(=O)N2CCOCC2)ccc1F,5.2%,-0.3%,-0.7%,28.2%,-6.9%,3.6%
CC1CC/C(=C\c2ccc3c(c2)OCO3)C(=O)/C1=C/c1ccc2c(c1)OCO2 (stereo unspecified),7.31µM*,-1.3%,-1.5%,?,-0.8%,4.4%
COc1ccc(C2Nc3ccccc3C(=O)N2Cc2ccco2)cc1COc1ccc(NC(C)=O)cc1 (stereo unspecified),?,6.9%,-3.3%,-0.1%,?,-5.6%
CCOc1cc(C)c(C(C)C)cc1S(=O)(=O)N1CC(C)OC(C)C1 (stereo unspecified),2.2%,5.2%,-9.7%,11.6%,-10.7%,-7.7%
Cc1ccc(S(=O)(=O)N(C(=O)c2ccncc2)c2ccc3oc4c(c3c2)CCCC4)cc1[N+](=O)[O-],14.6µM*,3.5%,-0.4%,14.0%,1.6%,22.6%
CCN(CC)CCCN(Cc1cc2cc(OC)ccc2[nH]c1=O)C(=O)Nc1ccc(F)cc1,2.91µM*,nt,-5.2%,?,-1.0%,-0.2%
C[C@@H](NCCCc1cccc(C(F)(F)F)c1)c1cccc2ccccc12,21.1µM*,nt,nt,?,nt,nt
CCCn1c(SCC(=O)Nc2cccnc2Cl)n[nH]c1=O,0.1%,7.2%,0.9%,-9.0%,?,-3.0%
O=C1C=C(N2CCCCC2)c2ccccc2C1=O,?,nt,nt,3.26µM*,nt,nt
COc1cc2cc(CCCOC(=O)c3cccc(Br)c3)oc(=O)c2cc1OC,2.0%,15.4%,1.7%,-2.2%,-14.0%,-5.9%
CCOC(=O)NC(=O)CSc1nc(C)cc(C(F)(F)F)c1C#N,13.0%,1.0%,12.7%,-4.1%,?,29.2%
O=C(O)CCCCCNC(=O)CSc1nnc(-c2ccco2)n1-c1ccccc1,2.8%,-3.3%,0.9%,-19.5%,10.4%,-4.9%
COc1ccc(-c2csc(NC(=O)c3cc(C)oc3C)n2)cc1OC,?,7.9%,-25.6%,?,18.3µM*,2.9%

# High-throughput results (PubChem BioAssay)
